Rab9 promoter act – qHTS Assay for Rab9 Promoter Activators | Huh7 Rab9 promoter-luciferase reporter, luminescence, 24 h | Potency, µM (highest dose often 9.22 µM), inactives show at the highest dose activation, negative = inhibition, most hits filed as activators | actives 2.8% (n = 320,000) | AID 485297, 2010; also: % of control where 0% means no effect; nearly all actives have a fitted effect of over 60% in size
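Huh7 reporter line, Rab9 promoter upstream of luciferase. Compound exposure 24 h at 37 °C in reduced-serum medium with 10% FBS. Read-out: luminescence.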
NPC1 promoter act – qHTS Assay for NPC1 Promoter Activators; Huh7 NPC1 promoter luciferase reporter, 24 h; Potency, µM (titrated, usually from 9.22 µM), for the others: at the top dose activation, most hits filed as activators; actives 2.4% (n = 320,000); AID 485313, 2010; also: % of control where 0% means no effect; nearly all actives have a fitted effect of over 60% in size
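Luciferase expression driven by the NPC1 promoter was measured in stably transfected Huh7 cells after a 24 h compound incubation, using a luciferase reagent and a luminescence read.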
SMN2 splice up – qHTS Assay for Enhancers of SMN2 Splice Variant Expression | HEK293 SMN2-luciferase splicing reporter, luminescence, 30-36 h | Potency, µM (top dose mostly 46.1 µM), for the others: top-dose activity change, positive = activation, usual class: activators | actives 2.8% (n = 210,000); also: % of control where 0% means no effect; nearly all actives have a fitted effect of over 55% in size
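HEK293 cells carry an SMN2 minigene-luciferase reporter in which exon 7 inclusion puts luciferase in frame. Cells were seeded at 2000 cells/well, attached for 10-12 hours, then exposed to compounds for 30-36 hours at 37C before ONE-Glo luminescence.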
ELG1 genotox – qHTS screen for small molecules that induce genotoxicity in human embryonic kidney (HEK293T) cells expressing luciferase-tagged ELG1 | actives 1.3% (n = 330,000) | HEK293T ELG1-luciferase reporter, luminescence, 16 h | Potency, µM (titrated, usually from 46 µM), inactives show top-dose activity change, positive = activation, actives largely listed as activators; also: % of control where 0% means no effect; nearly all actives have a fitted effect of over 60% in size
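DMSO vehicle served as control against compound-treated ELG1-luciferase HEK293T cells; exposure lasted 16 hr at 37 °C and 5% CO2, followed by ONE-Glo luminescence detection after 30 min.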
FLuc counter – qHTS profiling assay for firefly luciferase inhibitor/activator using purifed enzyme and Km concentrations of substrates (counterscreen for miR-21 project). Luciferin 4-monooxygenase (Photinus pyralis), P08659. purified FLuc, Km substrates, luminescence inhibition. Potency, µM (highest dose often 57.5 µM), without a hit: at the highest dose activity change, negative = inhibition, actives largely listed as inhibitors. actives 6.9% (n = 360,000). AID 588342, 2011;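 also: plate controls were vehicle for no effect and reference inhibitor for full effect; nearly all actives have a fitted effect of over 55% in size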
Target sequence (P08659 whole entry, looked up): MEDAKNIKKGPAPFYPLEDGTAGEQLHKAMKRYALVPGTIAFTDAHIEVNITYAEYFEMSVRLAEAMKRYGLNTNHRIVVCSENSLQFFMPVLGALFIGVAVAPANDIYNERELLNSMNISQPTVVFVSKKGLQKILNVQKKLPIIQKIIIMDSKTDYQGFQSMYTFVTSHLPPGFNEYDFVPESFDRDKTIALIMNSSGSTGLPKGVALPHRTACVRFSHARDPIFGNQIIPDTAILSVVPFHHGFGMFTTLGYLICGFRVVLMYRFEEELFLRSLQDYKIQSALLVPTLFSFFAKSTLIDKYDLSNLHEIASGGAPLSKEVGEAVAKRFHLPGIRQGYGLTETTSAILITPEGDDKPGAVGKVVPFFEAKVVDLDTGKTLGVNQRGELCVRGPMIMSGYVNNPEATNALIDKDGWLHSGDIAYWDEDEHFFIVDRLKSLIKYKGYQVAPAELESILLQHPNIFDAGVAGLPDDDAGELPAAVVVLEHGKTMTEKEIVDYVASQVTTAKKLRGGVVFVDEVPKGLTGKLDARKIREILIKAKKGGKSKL
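Purified P. pyralis luciferase (10nM final) with 10uM D-luciferin and 10uM ATP (Km levels) in 50mM Tris acetate pH 7.5, 10mM Mg acetate, 0.01% Tween-20, 0.05% BSA; qHTS 6-point titration, ~60 µM downward; luminescence read.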
ELG1 repair inh – qHTS screen for small molecules that inhibit ELG1-dependent DNA repair in human embryonic kidney (HEK293T) cells expressing luciferase-tagged ELG1; HEK293T ELG1-luciferase reporter, luminescence, 16 h; DNA damage induced by 5-fluorouridine; Potency, µM (top dose mostly 46.1 µM), for inactives: at the top dose activity change, negative = inhibition, actives largely listed as inhibitors; actives 2.3% (n = 330,000); also: % is scaled to controls: 0 for no effect and ±100 for the full control effect; nearly all actives have a fitted effect of over 55% in size
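5-Fluorouridine DNA damage + compound/DMSO, 2,000 cells/well, 16 h, 37 °C/5% CO2. ONE-Glo, 30 min RT, luminescence. Readout = decrease in reporter signal.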
* marks the source's active call; other numbers are inactive results; ? = inconclusive; . = no result shown; [ ] = dose if it differs, or a comment. Only some compounds are listed: those with a hit (about 9.4% of all), similar ones and a draw of the others. Calls follow the shape of the dose curve; as a rule, active = well fitted curve in the direction sought with a large enough effect; inconclusive = small, poorly fitted or top-dose-only effect, or another doubt; inactive = no such curve, though single readings can be large; an effect the other way counts as inactive or inconclusive. Potency is read from the fitted curve at half-maximal effect.

SMILES	Rab9 promoter act	NPC1 promoter act	SMN2 splice up	ELG1 genotox	FLuc counter	ELG1 repair inh
CC(C)OC(=O)CSc1nc2cc3c(cc2cc1C#N)OCO3	?	4µM*	?	?	0%	?
CCCCC/C=C\C\C=C/C=C/C=C/[C@@H](SCC(NC(C)=O)C(=O)O)[C@@H](O)CCCC(=O)O (some centres undefined)	.	.	-2%	.	.	.
O=C(c1ccccc1)c1ccc(N2CCOCC2)c(NC(=O)c2ccco2)c1	-4%	3%	-21%	-9%	-6%	16µM*
COc1ccc(NC(=O)Nc2nnc(-c3cccs3)s2)cc1	4µM*	4.5µM*	.	17%	?	?
Cc1cccc(N2CC(c3nc4ccccc4n3CCC3CCCCC3)CC2=O)c1 (centres undefined)	.	.	.	.	-1%	.
c1ccc(CCc2nc(-c3ccccn3)no2)cc1	2.2µM*	3.2µM*	11µM*	?	13µM*	?
CN1C=CC(=C2C(=O)c3ccccc3C2=O)C=C1	0.35µM*	0.45µM*	13µM*	2.9µM*	3µM*	?
N#C/C(C(=O)NCc1ccccc1)=C1/N=C(NC(=O)c2ccco2)c2ccccc21	0%	1%	.	-4%	2%	1%
COc1ccc(C2OC3C(CO)OC(n4cnc5c(=O)[nH]c(N)nc54)C3O2)cc1 (centres undefined)	.	.	6%	.	.	.
Cc1cc(C)c2nc(NC(=O)c3ccc4c(=O)n5c(nc4c3)CCCCC5)sc2c1	-20%	-13%	-39%	-4%	2%	10µM*
CCCCC(=O)OCc1nc(N)nc(Nc2ccccc2C)n1	2%	2%	10%	?	19µM*	?
CCCNC(=O)Cn1nc(-c2ccc(C)c(C)c2)c2cnc3ccc(OC)cc3c21	.	.	.	.	-6%	.
Cc1cccc(C(=O)Nc2ccc(O)cc2)c1	?	?	27%	27%	?	?
O=c1c(O)c(-c2ccccc2)oc2cc(O)cc(O)c12	.	.	.	-5%	.	13µM*
CCn1c(-c2ccco2)nc2ccccc21	18%	22%	9%	28%	19µM*	?
Cc1ccc(N(C)C(=O)Cn2cc(S(=O)(=O)N3CCCC3)c(S(=O)(=O)N3CCCC3)c2)cc1	.	.	.	.	-5%	.
CC1CCc2sc(-c3n[nH]c(=S)o3)cc2C1 (centres undefined)	?	?	10µM*	?	6.7µM*	?
CC(=O)Oc1ccccc1N(C(C)=O)S(=O)(=O)c1ccc2ccccc2c1	9%	0%	8%	-1%	-5%	0%
O=C(NNC(=O)c1ccccc1OCc1ccc(F)cc1)c1ccccc1O	-37%	-28%	.	-2%	27µM*	2.3µM*
CC1(C)CC(NC(=O)C(Cl)(Cl)Cl)CC(C)(C)N1	0%	-2%	12%	2%	8%	-1%
FC(F)(F)c1cccc(Cn2c3[n+](c4ccc(C(F)(F)F)cc42)CCCCC3)c1	-20%	-3%	12%	-11%	-1%	?
Cc1cc(-c2nc(-c3ccc(C(C)(C)C)cc3)no2)no1	0.56µM*	1µM*	.	?	3µM*	?
Clc1ccccc1/C=C\c1ccnc2ccccc12	.	.	22%[9.22 µM]	.	.	.

From PubChem BioAssay
